Measured values reported in PubChem BioAssay AID1159580 (chemical genetic matrix, 2015).
“And” between values parts separate entries of the source, which are not always exact repeats. Equal values may be shown once. About 2,000 (36%) of roughly 5,500 compounds were called active. Inconclusive results (about 18%) are left out. Cut-off read from the data, not from the text of the source: active = normalized growth mostly below about 0.91 (no sharp cut-off); inconclusive = no clear call, values can overlap the other calls; inactive = mostly above about 0.92. The list shows a part of the results.

Assay: chemical genetic growth profiling, strain panel (AID 1159580);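 note: tested at 20 µM; growth read once vehicle control cultures reached saturation at 30 °C; 1 = growth at the plate median or of vehicle wells; lower values mean less growth of the strain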
Conditions: S. cerevisiae deletion strains, growth OD

Measured: normalized growth

CCc1ccc(CCOc2ccc(CC3SC(=O)NC3=O)cc2)nc1 (configuration not stated)
inactive: locus YAL013W, strain DEP1, active compounds read low 1.01 | locus YAL021C, strain ccr4, active compounds read low 1.03 | locus YAL026C, strain drs2, active compounds read low 1.01 | locus YAL030W, strain snc1, active compounds read low 0.999 | locus YBL061C, strain skt5, active compounds read low 1.01 | locus YBR009C, strain hhf1, active compounds read low 1 | locus YBR021W, strain FUR4, active compounds read low 1 | locus YBR023C, strain chs3, active compounds read low 1 | locus YBR171W, strain sec66, active compounds read low 1.02 | locus YBR229C, strain ROT2, active compounds read low 0.993 | locus YBR231C, strain swc5, active compounds read low 0.999 | locus YBR279W, strain paf1, active compounds read low 1 | locus YCL011C, strain gbp2, active compounds read low 1 | locus YCL016C, strain dcc1, active compounds read low 1 | locus YCL029C, strain bik1, active compounds read low 0.996 | locus YCL061C, strain MRC1, active compounds read low 1.01 | locus YCL069W, strain vba3, active compounds read low 1.01 | locus YCR088W, strain abp1, active compounds read low 1.01 | locus YDL005C, strain med2, active compounds read low 1 | locus YDL035C, strain GPR1, active compounds read low 0.983 | locus YDL040C, strain nat1, active compounds read low 0.99 | locus YDL074C, strain BRE1, active compounds read low 0.974 | locus YDL101C, strain DUN1, active compounds read low 1.01 | locus YDL134C, strain PPH21, active compounds read low 0.998 | locus YDL185W, strain tfp1, active compounds read low 1 | locus YDL192W, strain arf1, active compounds read low 0.996 | locus YDR001C, strain nth1, active compounds read low 1.01 | locus YDR069C, strain doa4, active compounds read low 1.03 | locus YDR101C, strain arx1, active compounds read low 0.995 | locus YDR137W, strain rgp1, active compounds read low 0.916 | locus YDR150W, strain NUM1, active compounds read low 1.01 | locus YDR159W, strain sac3, active compounds read low 1.01 | locus YDR162C, strain NBP2, active compounds read low 1.02 | locus YDR195W, strain ref2 0.995 | locus YDR297W, strain sur2, active compounds read low 1.02 | locus YDR318W, strain mcm21, active compounds read low 0.994 | locus YDR334W, strain swr1, active compounds read low 1.02 | locus YDR335W, strain msn5, active compounds read low 1.02 | locus YDR388W, active compounds read low 0.989 | locus YDR392W, strain spt3, active compounds read low 1 | locus YDR502C, strain sam2, active compounds read low 0.994 | locus YEL003W, strain gim4, active compounds read low 1.02 | locus YEL037C, strain rad23, active compounds read low 1.01 | locus YEL061C, strain CIN8 (second series), active compounds read low 1 | locus YEL061C, strain CIN8, active compounds read low 1.02 | locus YER015W, strain faa2, active compounds read low 1.01 | locus YER016W, strain bim1, active compounds read low 1.01 | locus YER110C, active compounds read low 0.997 | locus YER111C, strain swi4, active compounds read low 1 | locus YER155C, strain BEM2 (second series), active compounds read low 1.05 | locus YER155C, strain BEM2, active compounds read low 0.995 | locus YER167W, strain BCK2, active compounds read low 1 | locus YFR010W, strain ubp6, active compounds read low 1.02 | locus YGL078C, strain dbp3, active compounds read low 0.988 | locus YGL086W, strain mad1, active compounds read low 0.996 | locus YGL167C, strain pmr1, active compounds read low 1 | locus YGL173C, strain kem1, active compounds read low 1.02 | locus YGL227W, strain vid30, active compounds read low 0.995 | locus YGL240W, strain doc1, active compounds read low 1.02 | locus YGL248W, strain PDE1, active compounds read low 0.999 | locus YGL253W, strain hxk2, active compounds read low 0.993 | locus YGR078C, strain PAC10, active compounds read low 1.06 | locus YGR135W, strain pre9, active compounds read low 0.993 | locus YGR229C, strain SMI1, active compounds read low 1.01 | locus YGR252W, strain gcn5, active compounds read low 0.946 | locus YHR013C, strain ard1, active compounds read low 1.03 | locus YHR027C, strain rpn1, active compounds read low 1.02 | locus YHR030C, strain SLT2, active compounds read low 1 and 0.969 | locus YHR079C, strain IRE1 (second series), active compounds read low 0.993 | locus YHR079C, strain IRE1, active compounds read low 0.959 | locus YHR094C, strain hxt1, active compounds read low 0.988 | locus YHR129C, strain ARP1, active compounds read low 0.999 | locus YHR142W, strain chs7, active compounds read low 1.01 | locus YHR200W, strain rpn10, active compounds read low 0.995 | locus YIL066C, strain RNR3, active compounds read low 1.01 | locus YIL073C, strain SPO22, active compounds read low 1.05 | locus YIL125W, strain kgd1, active compounds read low 0.988 | locus YIR030C, strain dcg1, active compounds read low 0.994 | locus YJL092W, strain hpr5, active compounds read low 1 | locus YJL095W, strain BCK1 (second series), active compounds read low 0.998 | locus YJL095W, strain BCK1, active compounds read low 0.979 and 1.01 | locus YJL115W, strain asf1, active compounds read low 1 | locus YJL129C, strain trk1, active compounds read low 1.02 | locus YJL134W, strain LCB3, active compounds read low 1 | locus YJL154C, strain vps35, active compounds read low 1.02 | locus YJL164C, strain tpk1, active compounds read low 0.991 | locus YJL166W, strain qcr8, active compounds read low 1.02 | locus YJL168C, strain set2, active compounds read low 0.99 | locus YJL187C, strain SWE1 (second series), active compounds read low 1.01 | locus YJL187C, strain SWE1, active compounds read low 1.01 | locus YJR043C, strain POL32, active compounds read low 0.991 | locus YJR066W, strain TOR1, active compounds read low 0.942
